VP16 counter – inhibits Gal4-VP16 luciferase reporter, ROR gamma counter-screen. Drosophila S2 Gal4-VP16 UAS-luciferase, luminescence, 20 h. Potency, µM (doses to about 53.6 µM), for inactives: top-dose activity, negative = inhibition, actives largely listed as inhibitors. hit rate 3.5% among 310,000;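 note: Gal4-VP16 expression switched on by copper sulfate through the metallothionein promoter; % is set by controls: 0 for no effect and ±100 for the full control effect; nearly all actives have a fitted effect of over 50% in size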
RORgamma inh – inhibitors of mouse ROR gamma transcriptional activity | AID 2551 | hit rate 5.4% among 310,000 | Potency, µM (highest dose often 53.6 µM), for the others: at the top dose activity change, negative = inhibition, most hits filed as inhibitors | Drosophila S2 Gal4-RORgamma UAS-luciferase reporter, 20 h | P51450; note: % is set by controls: 0 for no effect and ±100 for the full control effect; nearly all actives have a fitted effect of over 60% in size
Target sequence (P51450 whole entry, looked up, the tested form may be a part): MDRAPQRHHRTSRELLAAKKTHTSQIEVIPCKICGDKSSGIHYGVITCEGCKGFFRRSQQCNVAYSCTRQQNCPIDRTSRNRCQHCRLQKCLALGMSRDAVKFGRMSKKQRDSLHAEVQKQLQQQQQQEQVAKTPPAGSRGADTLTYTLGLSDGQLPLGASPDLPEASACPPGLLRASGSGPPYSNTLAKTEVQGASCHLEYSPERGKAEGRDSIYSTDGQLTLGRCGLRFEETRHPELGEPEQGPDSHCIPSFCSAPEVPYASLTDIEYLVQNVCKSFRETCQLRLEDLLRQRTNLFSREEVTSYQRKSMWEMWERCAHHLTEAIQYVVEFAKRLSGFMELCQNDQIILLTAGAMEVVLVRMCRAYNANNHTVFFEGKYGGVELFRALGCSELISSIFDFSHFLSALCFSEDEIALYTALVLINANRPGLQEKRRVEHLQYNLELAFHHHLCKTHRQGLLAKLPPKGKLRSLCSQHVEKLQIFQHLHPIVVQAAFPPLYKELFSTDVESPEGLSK
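Compounds are pin-transferred onto Drosophila Schneider cells expressing a copper-inducible Gal4–ROR gamma transactivation domain fusion. After 1 hr, copper sulfate is added to 700 uM final; luciferase is read 20 hr later.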
Sfp inh – inhibitors of Bacillus subtilis Sfp phosphopantetheinyl transferase. hit rate 3.5% among 310,000. Biochemical Sfp PPTase activity, qHTS. Potency, µM, for inactives: largest response in the series, negative = inhibition, actives largely listed as inhibitors. Q9F4F7;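 note: the enzyme is Sfp with the accession as filed and its product quenches rhodamine fluorescence; 0% = enzyme reaction without inhibitor and -100% = no enzyme wells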
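Fluorescence-quenching assay with 15 nM Sfp, 5 uM rhodamine-CoA and 12.5 uM BHQ-2-labelled ybbR peptide in pH 7.6 Hepes/MgCl2 buffer. Enzyme was pre-incubated with compound for 15 min at room temperature. Rate was taken from the 30-min fluorescence change (525/598 nm).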
Epigenetic derep – derepresses silenced GFP reporter in murine cells; Potency, µM (doses to about 53.9 µM), without a hit: at the highest dose GFP activation, most hits filed as activators; AID 1865; murine LDR cells, GFP reporter derepression, 30 h; hit rate 0.2% among 280,000; note: % of control where 0% means no effect; nearly all actives have a fitted effect of over 60% in size
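Readout is the number of GFP-expressing murine LDR cells, counted by cytometry following washing. Cells were treated with compound for 30 h at 37 C; the stably integrated CMV-GFP locus is normally silent.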
ClpP mod – qHTS Assay for Activators of ClpP; purified B. subtilis ClpP, FRET peptide cleavage, 20 min; Potency, µM (top dose mostly 57.5 µM), for inactives: top-dose activity change, negative = active; hit rate 1.9% among 340,000; active = well fitted falling curve with a large enough effect; inconclusive = small, poorly fitted or top-dose-only effect; inactive = no such curve, though single readings can be large or run the other way; note: the source files actives as falling curves though it sought activators and does not explain the sign; nearly all actives have a fitted effect of over 65% in size
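Purified B. subtilis ClpP, 10 microg/mL final in Tris/HCl pH8 with KCl, BSA, glycerol and Tween-20, cleaved an Abz/nitrotyrosine-quenched decapeptide. Fluorescence (ex 320, em 430) was read at 0 and 20 min at room temperature. Delta was normalized to 5.8 microM ADEP and DMSO/no-enzyme controls.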
PINK1 expr mod – PINK1 expression modulation | AID 624263 | PINK1 immunofluorescence, high-content cytometry, 24 h | Potency, µM (titrated, usually from 76.6 µM), without a hit: top-dose activation (PINK1 increase), usual class: activators | hit rate 0.2% among 410,000; active = well fitted activation curve with a large enough effect; inconclusive = small, poorly fitted or top-dose-only effect; cell line not stated here; note: % of control where 0% means no effect; nearly all actives have a fitted effect of over 65% in size
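Cells are seeded, rested 12 hours, then given compound at five concentrations or DMSO for 24 hours. After fixation, blocking and antibody staining, PINK1 amount and mitochondrial localization are scored; CCCP serves as control.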
An asterisk follows results filed as active; ? = inconclusive; . = no result shown; ! = not active in a repeat; [ ] = another dose, or the depositor's remark. Most compounds without a hit are left out; they make up all but 8.1% or so of the library. Unless noted, calls come from the whole dose curve; as a rule, active = well fitted curve in the direction sought with a large enough effect; inconclusive = small, poorly fitted or top-dose-only effect, or another doubt; inactive = no such curve, though single readings can be large; an effect the other way counts as inactive or inconclusive. Potency is the fitted concentration of half-maximal effect.

SMILES	VP16 counter	RORgamma inh	Sfp inh	Epigenetic derep	ClpP mod	PINK1 expr mod
CCOC(=O)c1ccc2nc(Nc3nc4ccc(F)cc4s3)sc2c1	-18.2%	0.794µM*	-16.5%	1.0%	15.8µM*	?
CCc1ccccc1NC(=O)Cn1c(=O)n(-c2ccc(C)cc2)c(=O)c2cc(OC)c(OC)cc21	.	.	.	0.8%	-9.7%	1.1%
Cc1nc(-c2ccc(C(=O)Nc3cccc(Br)c3)cc2)cs1	-21.8%	-36.1%	50.1µM*	-1.2%	179.1%	6.1%
COc1cc(SC)ccc1C(=O)Nc1nc2ccccc2[nH]1	0.316µM*	0.1µM*	14.7%	.	3.6%	2.3%
Cc1ccc(NC(=O)N2CCc3ccccc32)cc1C	?	?	16.4%	-0.6%	.	4.9%
CC(C)(C)OC(=O)N1CCNc2ccccc2C1	?	3.98µM*	11.0%	0.0%	0.4%	-1.1%
COc1ccc(-c2nc3ccccc3n3c(-c4cccc(C)c4)c4c(=O)n(C)c(=O)n(C)c4c23)cc1OC	.	.	.	-1.0%	-0.7%	0.2%
COc1ccc(-c2c(C)nn3c(C(F)(F)F)cc(-c4ccccc4)nc23)cc1	.	.	.	11.3%	0.3%	4.2%
CC1Cn2c(C(=O)NCCc3ccc(Cl)cc3)cc3cccc(c32)S1 (stereo not drawn)	.	.	.	-0.5%	31.6µM*	8.6%
O=C(CNC(=O)c1ccc(Cl)cc1)OCn1nnc2ccccc2c1=O	.	.	.	.	-3.1%	4.3%
COc1ccccc1Oc1coc2c(CN(C)C)c(O)ccc2c1=O	-2.9%	-6.8%	23.8%	-0.9%	28.2µM*	-1.0%
CC1=NN(C(N)=S)C(=O)C1N=Nc1ccc(S(N)(=O)=O)cc1 (stereo not drawn)	?	-9.8%[1.91 µM]	-27.2%	.	-0.6%	-1.8%
Cc1nc2c(C(=O)NCc3ccccc3Cl)cnn2c(C)c1Cc1c(F)cccc1Cl	.	.	.	-0.1%	-27.4%	-1.0%
O=C(CSc1ncn[nH]1)CSc1ncn[nH]1	-7.3%[10 µM]	-14.1%	50.1µM*	0.1%	.	-1.3%
CCOC(=O)C(=O)Nc1nc(-c2ccccc2)c(-c2ccccc2)o1	-15.5%	20µM*	5.7%	-1.2%	25.1%	-0.1%
Cc1ccc(Nc2nc(N)nc(N)c2S(=O)(=O)c2ccccc2)cc1	.	.	.	0.0%	0.2%	8.3%
Cc1[nH]n(-c2ccccc2)c(=S)c1C=Nc1ccc([N+](=O)[O-])cc1	7.08µM*	3.16µM*	6.31µM*	-1.5%	0.8%	3.8%
O=C(C1CC1)N(Cc1nc2ccccc2c(=O)[nH]1)Cc1cccs1	-0.6%	?	12.3%	-0.4%	0.6%	-0.4%
CCNC(=S)NNC(=O)c1csc(C(C)C)c1	-5.2%	40.6%	?	2.3%	-1.0%	-4.7%
COc1ccc(S(=O)(=O)N2CCN(c3nc(-c4cccs4)nc4ccccc34)CC2)cc1	.	.	.	.	28.2µM*!	0.0%
C=CCNC(=O)/C(C#N)=C/c1c(C)nn(-c2ccccc2)c1Cl	12.6µM*	?	79.4µM*	0.0%	.	5.6%
c1ccc(-c2n[nH]c3c2CCC3)cc1	-21.2%	12.6µM*	14.6%	1.0%	0.5%	0.2%
CC1(C)CC(=O)C2=C(C1)Oc1nc3ccccc3cc1C2C(C#N)C#N (stereo not drawn)	?	3.16µM*	-26.2%	-2.0%	-4.5%	-2.1%
COc1ccc(-c2noc(-c3ccc(N4CCCC4)c([N+](=O)[O-])c3)n2)cc1	.	.	.	0.0%	2.4%	1.1%
CC1CCCCC1NC(=O)CCCCCn1c(=S)[nH]c2ccsc2c1=O (stereo not drawn)	?	11.2µM*	2.9%	.	0.4%	0.1%
Fc1cccc(F)c1/C=N/NC(=S)Nc1cccnc1	3.55µM*	1.26µM*	-4.6%	?	.	0.4%

Bioassay records (PubChem)
